Reference: PubChem BioAssay (NCATS)
Inconclusive results are not listed. Calls of active or inactive are those of the source. Calls come from the whole dose curve; as a rule, active = well fitted curve in the direction sought with a large enough effect; inconclusive = small, poorly fitted or top-dose-only effect, or another doubt; inactive = no such curve, though single readings can be large; an effect the other way counts as inactive or inconclusive.

Tests used:
[1] = qHTS of pediatric cancer cell lines to identify multiple opportunities for drug repurposing: Confirmatory screen for A673 cells (AID 1347110); note: nearly all actives have a fitted effect of over 65% in size; note: potency is the fitted concentration of half-maximal effect
Outline: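 Viability was read as ATP luminescence (CellTiter-Glo) after 48 h of compound exposure at 37 C in A673 cells seeded at 500-1,000/well. Titrations reached 46 uM final, with 11 points in the confirmatory screen. Concentration-response curves were fitted directly.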

[2] = qHTS of pediatric cancer cell lines to identify multiple opportunities for drug repurposing: Confirmatory screen for SK-N-MC cells (AID 1347111);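 note: cells exposed to compound for 48 h before the readout; nearly all actives have a fitted effect of over 70% in size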; note: potency is the fitted concentration of half-maximal effect
Outline: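 SK-N-MC cells at 500-1,000 cells/well in growth media were pre-incubated 5 h, then exposed to compounds at 11-point dilutions for 48 h at 37 degrees C, 5% CO2. Viability was read as CellTiter-Glo luminescence.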

[3] = qHTS of pediatric cancer cell lines to identify multiple opportunities for drug repurposing: Confirmatory screen for BT-12 cells (AID 1347112); note: nearly all actives have a fitted effect of over 55% in size; note: potency is the fitted concentration of half-maximal effect
Outline: (§1)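 Viability after 48 h compound treatment at 37C, 500-1,000 cells/well, read as ATP luminescence with CellTiter-Glo. Primary screens used 11-point (MIPE, 0.78 nM-46 µM) or 8-point (NPC, 0.59 nM-46 µM) final concentrations; follow-up screens used 11-point dilutions.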

[4] = qHTS of pediatric cancer cell lines to identify multiple opportunities for drug repurposing: Confirmatory screen for BT-37 cells (AID 1347117); note: nearly all actives have a fitted effect of over 55% in size; note: potency is the fitted concentration of half-maximal effect
Outline: as §1

[5] = qHTS of pediatric cancer cell lines to identify multiple opportunities for drug repurposing: Confirmatory screen for TC32 cells (AID 1347118); note: nearly all actives have a fitted effect of over 65% in size; note: potency is the fitted concentration of half-maximal effect
Outline: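 Luminescent ATP read-out (CellTiter-Glo) of metabolically active TC32 cells after 48 h exposure. Concentration-response curves came from 11-point (MIPE, 0.78 nM–46 µM) or 8-point (NPC, 0.59 nM–46 µM) primary titrations; follow-up used 11 points.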

[6] = qHTS of pediatric cancer cell lines to identify multiple opportunities for drug repurposing: Confirmatory screen for control Hh wild type fibroblast cells (AID 1347121); note: nearly all actives have a fitted effect of over 70% in size; note: potency is the fitted concentration of half-maximal effect
Outline: as §1

[7] = qHTS of pediatric cancer cell lines to identify multiple opportunities for drug repurposing: Confirmatory screen for U-2 OS cells (AID 1347122); note: nearly all actives have a fitted effect of over 65% in size; note: potency is the fitted concentration of half-maximal effect
Outline: as §1

[8] = qHTS of pediatric cancer cell lines to identify multiple opportunities for drug repurposing: Confirmatory screen for Rh41 cells (AID 1347123); note: nearly all actives have a fitted effect of over 60% in size; note: potency is the fitted concentration of half-maximal effect
Outline: as §1

[9] = qHTS of pediatric cancer cell lines to identify multiple opportunities for drug repurposing: Confirmatory screen for RD cells (AID 1347124);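 note: cells exposed to compound for 48 h before viability readout; nearly all actives have a fitted effect of over 65% in size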; note: potency is the fitted concentration of half-maximal effect
Outline: as §1

[10] = qHTS of pediatric cancer cell lines to identify multiple opportunities for drug repurposing: Confirmatory screen for Rh18 cells (AID 1347125); note: nearly all actives have a fitted effect of over 55% in size; note: potency is the fitted concentration of half-maximal effect
Outline: as §1

[11] = qHTS of pediatric cancer cell lines to identify multiple opportunities for drug repurposing: Confirmatory screen for Rh30 cells (AID 1347126); note: nearly all actives have a fitted effect of over 55% in size; note: potency is the fitted concentration of half-maximal effect
Outline: as §1

[12] = qHTS of pediatric cancer cell lines to identify multiple opportunities for drug repurposing: Confirmatory screen for SK-N-SH cells (AID 1347129); note: nearly all actives have a fitted effect of over 60% in size; note: potency is the fitted concentration of half-maximal effect
Outline: as §1

[13] = qHTS of pediatric cancer cell lines to identify multiple opportunities for drug repurposing: Confirmatory screen for NB1643 cells (AID 1347109); note: nearly all actives have a fitted effect of over 45% in size
Outline: as §1

[14] = qHTS of pediatric cancer cell lines to identify multiple opportunities for drug repurposing: Confirmatory screen for LAN-5 cells (AID 1347113); note: nearly all actives have a fitted effect of over 65% in size; note: potency is the fitted concentration of half-maximal effect
Outline: as §1

[15] = qHTS of pediatric cancer cell lines to identify multiple opportunities for drug repurposing: Confirmatory screen for NB-EBc1 cells (AID 1347115); note: nearly all actives have a fitted effect of over 45% in size; note: potency is the fitted concentration of half-maximal effect
Outline: as §1

[16] = qHTS of pediatric cancer cell lines to identify multiple opportunities for drug repurposing: Confirmatory screen for SJ-GBM2 cells (AID 1347116); note: nearly all actives have a fitted effect of over 60% in size; note: potency is the fitted concentration of half-maximal effect
Outline: (§2)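 Viability measured as metabolically active cells via CellTiter-Glo luminescence following 48 hours of compound exposure, 11-point dilutions in confirmatory testing. 500-1,000 cells/well plated 5 hours before dosing; controls were DMSO and 2.3 µM bortezomib.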

[17] = qHTS of pediatric cancer cell lines to identify multiple opportunities for drug repurposing: Confirmatory screen for MG 63 (6-TG R) cells (AID 1347119); note: nearly all actives have a fitted effect of over 55% in size
Outline: as §1

[18] = qHTS of pediatric cancer cell lines to identify multiple opportunities for drug repurposing: Confirmatory screen for OHS-50 cells (AID 1347128); note: potency is the fitted concentration of half-maximal effect
Outline: as §1

[19] = qHTS of pediatric cancer cell lines to identify multiple opportunities for drug repurposing: Confirmatory screen for Saos-2 cells (AID 1347127); note: nearly all actives have a fitted effect of over 60% in size
Outline: as §1

[20] = qHTS of pediatric cancer cell lines to identify multiple opportunities for drug repurposing: Confirmatory screen for DAOY cells (AID 1347114); note: nearly all actives have a fitted effect of over 65% in size; note: potency is the fitted concentration of half-maximal effect
Outline: as §2

Measured: Potency

Cc1ccc(C(=O)N(CCCN)[C@@H](c2nc3cc(Cl)ccc3c(=O)n2Cc2ccccc2)C(C)C)cc1
active: [1] 7.6 nM | [2] 0.024 µM | [3] 759 nM | [4] 53.7 nM | [5] 47.9 nM | [7] 60.3 nM | [8] 0.024 µM | [9] 2.4 µM | [11] 38 µM | [12] 12.1 µM
inactive: [6] | [10]

CCC[C@H](N[C@@H](C)C(=O)N1[C@@H]2CCCC[C@H]2C[C@H]1C(=O)O)C(=O)OCC
not listed: [1] | [10] | [11] | [18] | [19] | [20]
inactive: all other assays above

CCCC1OC2C[C@@H]3[C@H]4CCC5=CC(=O)C=C[C@]5(C)[C@H]4C(O)C[C@]3(C)[C@]2(C(=O)CO)O1 (stereo partly specified)
active: [2] 26.1 µM | [16] 1.47 µM
inactive: [1] | [3] | [15] | [6] | [18] | [12]

COC1CCC(C(=O)c2ccc3nc4c(cc3c2)CCCO4)CC1 (stereo unspecified)
not listed: [1] | [5] | [7] | [8] | [11] | [17] | [20]
inactive: all other assays above

CC(C)C[C@H](NC(=O)c1cc2ccccc2s1)C(=O)N1CCN(C(=O)[C@H](CO)NS(=O)(=O)c2ccc(Cl)cc2Cl)CC1
inactive: [16] | [6] | [10]
active: [3] 3.7 nM | [14] 23.3 µM | [4] 13100 nM | [7] 29.3 nM | [8] 18.5 µM

CN1N=C(N)c2cn([C@@H]3O[C@H](COP(=O)(O)O)[C@@H](O)[C@@H]3O)c3ncnc1c23
active: [2] 3.69 µM | [5] 737 nM | [8] 1.17 µM | [10] 329 nM | [18] 1.17 µM | [12] 1.05 µM

CON(C)C(=O)N1N=C(c2cc(F)ccc2F)S[C@]1(CCCN)c1ccccc1
active: [1] 10.4 nM | [2] 0.0093 µM | [4] 7.4 nM | [5] 11.7 nM | [7] 46.5 nM | [8] 0.0185 µM | [9] 0.0465 µM | [18] 0.0052 µM
inactive: [6] | [11]

CNC(=O)[C@H](CC1=CN=C2C=CCC=C12)NC(=O)[C@@H](CC(=O)NO)CC(C)C
active: [1] 14700 nM | [3] 2610 nM | [4] 827 nM | [7] 4140 nM | [8] 2.93 µM | [10] 1470 nM | [11] 1.47 µM
inactive: [12]

CC(C)CN(C[C@@H](O)[C@H](Cc1ccccc1)NC(=O)O[C@H]1CO[C@H]2OCC[C@H]21)S(=O)(=O)c1ccc(N)cc1
inactive: [1] | [3] | [20] | [15] | [5] | [6] | [7] | [11] | [18]

COc1cc2c(cc1Cc1cccc(Cl)c1F)c(=O)c(C(=O)O)cn2[C@H](CO)C(C)C
inactive: [16] | [6] | [7] | [9] | [10]
active: [2] 14.7 µM | [5] 13100 nM | [8] 16.5 µM

Cc1ccc2c(c1)C(=O)[C@]1(O)CCN(c3ccccc3)C1=N2
active: [8] 11.7 µM
inactive: [3] | [14] | [15] | [16] | [4] | [9] | [18] | [12]

CN1CCN(c2ncc(-c3cc(Cl)cc(Cl)c3Cl)c(N)n2)CC1
active: [4] 26100 nM | [12] 20.9 µM
inactive: [15] | [17] | [6] | [7] | [8] | [9] | [18]

CN(C(Cc1ccc(OS(=O)(=O)c2cccc3cnccc23)cc1)C(=O)N1CCN(c2ccccc2)CC1)S(=O)(=O)c1cccc2cnccc12 (stereo unspecified)
active: [2] 2.93 µM | [5] 3690 nM | [8] 5.22 µM | [18] 5.22 µM
inactive: [1] | [6] | [12]

FC(F)(F)c1ccc(C=Cc2nc(COc3ccc(CCCCn4ccnn4)cc3)co2)cc1
inactive: [16] | [10] | [18] | [12]
active: [2] 1.17 µM | [20] 261 nM | [15] 369 nM | [6] 369 nM | [7] 261 nM | [9] 1.85 µM
